Inconclusive results are not listed. A number with no mark means an inactive call. Calls follow the shape of the dose curve; as a rule, active = well fitted inhibition curve with a large enough effect; inconclusive = small, poorly fitted or top-dose-only effect; inactive = flat fitted curve, though single readings scatter.
% is scaled to controls: 0 for no effect and ±100 for the full control effect.

A short description of this assay: Drug repurposing screens with cells derived from glioblastoma tumor samples (AID 1345199). Also: nearly all actives have a fitted effect of over 40% in size. The settings on record: GBM patient neurospheres viability, ATP luminescence, 48 h; at 45.9 µM (top of the series); tumour line B. Put shortly:
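Four patient lines of CD133+ GBM neurospheres were screened at several concentrations; hits were retested in those lines plus three slower-growing GBM lines, using 48-hour treatment and ATP-based viability.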
For `CC(=O)O[C@H]1CC[C@@]2(C)C(=CC[C@H]3[C@@H]4CC[C@H](C(C)=O)[C@@]4(C)CC[C@@H]32)C1`, the activity, negative = cell killing was -9.15%. For the compound `CC(=O)O[C@H]1C[C@@H]2CC[C@@H]3[C@H](CC[C@@]4(C)[C@H]3C[C@H](N3CC[N+](C)(C)CC3)[C@@H]4OC(C)=O)[C@@]2(C)C[C@@H]1N1CC[N+](C)(C)CC1`, the activity, negative = cell killing is -3.42%. `O=C(CCCN1CCC(n2c(=S)[nH]c3ccccc32)CC1)c1ccc(F)cc1`: the activity, negative = cell killing was -28.9%. In the case of `NNc1nnc(Cc2ccncc2)c2ccccc12` it was -17.7%; in that of `O=C(Cn1c(=O)sc2ccc(Cl)cc21)N1CCN(CCO)CC1`, -0.42%; in that of `CCC(c1ccccc1)c1noc(CCN(CC)CC)n1` (stereo unspecified), -14.3%. As for `COC1=C(C(=O)O)N2C(=O)[C@@H](NC(=O)[C@H](N)C3=CCC=CC3)[C@H]2SC1`, the figure is -9.93%; as for `CCCCCCCC/C=C\CCCCCCCC(=O)OC[C@@H](O)[C@H]1OC[C@H](O)[C@H]1O`, -4.65%; as for `CCOC(=O)Cc1cccc(-c2cc(CCCCCCc3ccc(O[C@H]4O[C@H](COC(C)=O)[C@@H](OC(C)=O)[C@H](OC(C)=O)[C@@H]4OC(C)=O)c(-c4cccc(CC(=O)OCC)c4)c3)ccc2O[C@H]2O[C@H](COC(C)=O)[C@@H](OC(C)=O)[C@H](OC(C)=O)[C@@H]2OC(C)=O)c1`, -6.7%. In the case of `Cc1ccc(C2(O)CCN(CCCC(=O)c3ccc(F)cc3)CC2)cc1` it was -26.3%; in that of `C[C@]12CC[C@@H]3c4ccc(OS(=O)(=O)O)cc4CC[C@H]3[C@@H]1CCC2=O`, -10.8%.

These data come from PubChem BioAssay (NCATS).
